Results taken from publication PMC7862700, “An all-to-all approach to the identification of sequence-specific readers for epigenetic DNA modifications on cytosine”.

Tests used:
Assay in all cases: DAPPL (digital affinity profiling via proximity ligation, sequencing); 10 mM Tris-HCl pH 7.5, 50 mM NaCl, 1 mM DTT, 4% glycerol, room temperature, 30 min; GST-TFs on glutathione beads, 16-mer random dsDNA library, 0.1% formaldehyde crosslink after washing; high values mean tight binding
Conditions in all cases: protein: recombinant; tags: N-terminal GST; dsDNA, one strand shown
FLI1 = target: T1, FLI1 (Homo sapiens, UniProt Q01543 1-452)
T1 sequence: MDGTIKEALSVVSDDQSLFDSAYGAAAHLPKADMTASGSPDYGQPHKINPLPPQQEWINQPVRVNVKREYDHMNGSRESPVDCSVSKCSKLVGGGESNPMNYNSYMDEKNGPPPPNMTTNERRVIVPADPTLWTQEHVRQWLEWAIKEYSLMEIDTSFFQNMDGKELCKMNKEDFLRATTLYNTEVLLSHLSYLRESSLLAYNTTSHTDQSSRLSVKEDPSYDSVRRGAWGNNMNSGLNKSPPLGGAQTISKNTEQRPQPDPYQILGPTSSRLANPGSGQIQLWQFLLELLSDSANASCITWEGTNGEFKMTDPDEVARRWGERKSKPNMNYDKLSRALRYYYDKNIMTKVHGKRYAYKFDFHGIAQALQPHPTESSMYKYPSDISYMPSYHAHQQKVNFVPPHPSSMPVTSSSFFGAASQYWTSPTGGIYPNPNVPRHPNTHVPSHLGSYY
In short: (§1)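 Binding signal is defined as a hexamer's read frequency for one factor over its frequency for the tag-only sample. To obtain reads, GST-fused human transcription factors were expressed in yeast, captured on glutathione beads, barcoded with DNA and pooled with that sample. Pools met 200 nmole of a 16-mer random double-stranded DNA library in Tris/NaCl/DTT/glycerol buffer for 30 min at room temperature before washing, 0.1% formaldehyde crosslinking, proximity ligation (BsaI/T4 ligase, 1 h, 37 °C), PCR and Illumina NextSeq500 sequencing.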

ELK1 = target: T2, ELK1 (Homo sapiens, UniProt P19419 1-428)
T2 sequence: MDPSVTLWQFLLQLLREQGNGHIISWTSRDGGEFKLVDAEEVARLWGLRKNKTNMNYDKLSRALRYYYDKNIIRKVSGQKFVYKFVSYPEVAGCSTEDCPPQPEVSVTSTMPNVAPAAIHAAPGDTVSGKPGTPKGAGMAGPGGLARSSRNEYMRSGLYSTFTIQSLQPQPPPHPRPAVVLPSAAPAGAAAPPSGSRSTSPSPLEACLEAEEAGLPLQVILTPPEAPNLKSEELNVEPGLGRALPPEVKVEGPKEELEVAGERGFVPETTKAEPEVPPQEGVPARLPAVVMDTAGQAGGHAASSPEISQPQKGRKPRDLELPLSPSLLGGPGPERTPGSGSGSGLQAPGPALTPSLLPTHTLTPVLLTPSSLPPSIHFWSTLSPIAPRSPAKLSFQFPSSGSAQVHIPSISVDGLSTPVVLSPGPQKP
In short: as §1

GABPA = target: T3, GABPA (Homo sapiens, UniProt Q06546 1-454)
T3 sequence: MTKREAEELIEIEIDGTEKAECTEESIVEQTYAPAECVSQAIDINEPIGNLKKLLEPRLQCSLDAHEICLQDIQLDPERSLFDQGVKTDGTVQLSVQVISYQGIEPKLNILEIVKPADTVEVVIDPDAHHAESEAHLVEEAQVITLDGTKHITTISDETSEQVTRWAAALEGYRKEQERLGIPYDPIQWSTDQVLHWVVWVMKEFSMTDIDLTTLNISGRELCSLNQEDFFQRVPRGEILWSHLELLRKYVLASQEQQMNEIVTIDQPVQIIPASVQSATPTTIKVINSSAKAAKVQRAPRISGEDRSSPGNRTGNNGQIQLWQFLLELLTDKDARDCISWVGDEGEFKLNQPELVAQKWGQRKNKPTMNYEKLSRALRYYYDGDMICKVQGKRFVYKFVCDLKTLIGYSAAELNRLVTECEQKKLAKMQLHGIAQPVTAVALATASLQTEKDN
In short: as §1

ERG = target: T4, ERG (Homo sapiens, UniProt P11308 1-479)
T4 sequence: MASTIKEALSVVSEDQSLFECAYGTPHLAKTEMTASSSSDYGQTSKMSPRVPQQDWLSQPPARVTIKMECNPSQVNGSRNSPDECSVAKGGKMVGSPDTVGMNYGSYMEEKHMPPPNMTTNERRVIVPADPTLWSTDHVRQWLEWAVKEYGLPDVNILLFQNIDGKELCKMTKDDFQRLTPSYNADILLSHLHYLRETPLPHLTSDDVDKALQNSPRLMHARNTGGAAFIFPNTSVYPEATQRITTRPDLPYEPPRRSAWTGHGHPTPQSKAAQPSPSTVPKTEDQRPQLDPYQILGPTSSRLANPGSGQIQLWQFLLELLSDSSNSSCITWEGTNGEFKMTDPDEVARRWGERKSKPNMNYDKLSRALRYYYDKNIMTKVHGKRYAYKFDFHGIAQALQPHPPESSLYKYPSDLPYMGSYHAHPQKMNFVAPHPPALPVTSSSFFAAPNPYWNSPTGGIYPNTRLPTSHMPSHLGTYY
In short: as §1

ELF1 = ELF1 (Homo sapiens, UniProt P32519 1-619)
Chain of ELF1 (P32519 whole entry): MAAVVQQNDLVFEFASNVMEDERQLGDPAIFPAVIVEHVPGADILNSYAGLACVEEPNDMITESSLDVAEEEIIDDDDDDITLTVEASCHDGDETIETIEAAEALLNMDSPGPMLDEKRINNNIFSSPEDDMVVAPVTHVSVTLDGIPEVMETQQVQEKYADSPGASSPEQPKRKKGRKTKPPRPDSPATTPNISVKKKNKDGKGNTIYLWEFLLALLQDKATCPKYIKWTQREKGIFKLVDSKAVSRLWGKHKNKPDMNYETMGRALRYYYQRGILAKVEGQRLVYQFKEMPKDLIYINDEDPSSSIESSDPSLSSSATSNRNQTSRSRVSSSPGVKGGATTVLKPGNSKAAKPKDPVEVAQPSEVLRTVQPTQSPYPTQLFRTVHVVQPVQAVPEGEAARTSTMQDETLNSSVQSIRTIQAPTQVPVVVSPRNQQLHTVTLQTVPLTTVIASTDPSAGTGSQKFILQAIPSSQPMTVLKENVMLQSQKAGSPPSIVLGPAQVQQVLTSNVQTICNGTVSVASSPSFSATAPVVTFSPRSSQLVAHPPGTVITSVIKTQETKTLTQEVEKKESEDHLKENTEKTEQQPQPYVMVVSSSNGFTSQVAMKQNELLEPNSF
In short: as §1

EHF = target: T5, EHF (Homo sapiens, UniProt Q9NZC4 1-300)
T5 sequence: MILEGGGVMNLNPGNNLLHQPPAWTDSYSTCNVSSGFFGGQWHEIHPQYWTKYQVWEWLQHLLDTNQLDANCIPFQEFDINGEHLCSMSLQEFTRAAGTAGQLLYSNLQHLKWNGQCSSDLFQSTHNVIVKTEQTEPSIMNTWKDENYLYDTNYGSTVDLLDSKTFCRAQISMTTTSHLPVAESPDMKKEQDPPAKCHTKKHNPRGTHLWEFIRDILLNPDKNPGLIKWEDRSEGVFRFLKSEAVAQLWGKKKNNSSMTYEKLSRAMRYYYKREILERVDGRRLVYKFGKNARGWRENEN
In short: as §1

SPI1 = SPI1 (Homo sapiens, UniProt P17947 1-270)
In short: as §1

SPIB = SPIB (Homo sapiens, UniProt Q01892 1-262)
Chain of SPIB (Q01892 whole entry): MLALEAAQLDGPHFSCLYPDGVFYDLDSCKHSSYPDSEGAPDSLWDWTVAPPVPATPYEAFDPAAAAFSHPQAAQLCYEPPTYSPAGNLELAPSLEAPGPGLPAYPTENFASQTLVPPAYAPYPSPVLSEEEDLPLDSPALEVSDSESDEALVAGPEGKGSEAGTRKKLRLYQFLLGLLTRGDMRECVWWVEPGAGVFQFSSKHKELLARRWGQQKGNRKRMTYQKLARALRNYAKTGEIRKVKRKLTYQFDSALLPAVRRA
In short: as §1

ELK3 = target: T6, ELK3 (Homo sapiens, UniProt P41970 1-407)
T6 sequence: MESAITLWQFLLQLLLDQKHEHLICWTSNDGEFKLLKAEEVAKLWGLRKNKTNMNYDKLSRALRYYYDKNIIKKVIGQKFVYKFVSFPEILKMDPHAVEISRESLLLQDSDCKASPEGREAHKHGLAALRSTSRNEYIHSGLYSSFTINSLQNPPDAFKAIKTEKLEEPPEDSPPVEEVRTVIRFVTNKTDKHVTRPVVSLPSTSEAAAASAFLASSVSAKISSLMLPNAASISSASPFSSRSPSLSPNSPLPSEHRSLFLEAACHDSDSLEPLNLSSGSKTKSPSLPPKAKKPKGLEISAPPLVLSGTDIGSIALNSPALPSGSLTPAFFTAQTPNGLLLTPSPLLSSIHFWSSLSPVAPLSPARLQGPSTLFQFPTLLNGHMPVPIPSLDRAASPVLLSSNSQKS
In short: as §1

Sequence | binding signal (FLI1) | binding signal (ELK1) | binding signal (GABPA) | binding signal (ERG) | binding signal (ELF1) | binding signal (EHF) | binding signal (SPI1) | binding signal (SPIB) | binding signal (ELK3)
GTATCA | 1.14 fold enrichment (6-mer frequency, TF over GST control) | 1.07 fold enrichment (6-mer frequency, TF over GST control) | 1.18 fold enrichment (6-mer frequency, TF over GST control) | 1.05 fold enrichment (6-mer frequency, TF over GST control) | 1.05 fold enrichment (6-mer frequency, TF over GST control) | 1.1 fold enrichment (6-mer frequency, TF over GST control) | 1.06 fold enrichment (6-mer frequency, TF over GST control) | 1.02 fold enrichment (6-mer frequency, TF over GST control) | 1.1 fold enrichment (6-mer frequency, TF over GST control)
CCGCCA | 1.38 fold enrichment (6-mer frequency, TF over GST control) | 1.31 fold enrichment (6-mer frequency, TF over GST control) | 1.29 fold enrichment (6-mer frequency, TF over GST control) | 1.3 fold enrichment (6-mer frequency, TF over GST control) | 1.32 fold enrichment (6-mer frequency, TF over GST control) | 1.37 fold enrichment (6-mer frequency, TF over GST control) | 1.3 fold enrichment (6-mer frequency, TF over GST control) | 1.09 fold enrichment (6-mer frequency, TF over GST control) | 1.34 fold enrichment (6-mer frequency, TF over GST control)
TCCTCT | 1.58 fold enrichment (6-mer frequency, TF over GST control) | 1.57 fold enrichment (6-mer frequency, TF over GST control) | 1.57 fold enrichment (6-mer frequency, TF over GST control) | 1.7 fold enrichment (6-mer frequency, TF over GST control) | 1.64 fold enrichment (6-mer frequency, TF over GST control) | 1.7 fold enrichment (6-mer frequency, TF over GST control) | 2.95 fold enrichment (6-mer frequency, TF over GST control) | 1.72 fold enrichment (6-mer frequency, TF over GST control) | 1.6 fold enrichment (6-mer frequency, TF over GST control)
CCCTCT | 1.31 fold enrichment (6-mer frequency, TF over GST control) | 1.43 fold enrichment (6-mer frequency, TF over GST control) | 1.37 fold enrichment (6-mer frequency, TF over GST control) | 1.25 fold enrichment (6-mer frequency, TF over GST control) | 1.28 fold enrichment (6-mer frequency, TF over GST control) | 1.3 fold enrichment (6-mer frequency, TF over GST control) | 1.28 fold enrichment (6-mer frequency, TF over GST control) | 1.56 fold enrichment (6-mer frequency, TF over GST control) | 1.51 fold enrichment (6-mer frequency, TF over GST control)
GTCTCT | 1.41 fold enrichment (6-mer frequency, TF over GST control) | 1.26 fold enrichment (6-mer frequency, TF over GST control) | 1.31 fold enrichment (6-mer frequency, TF over GST control) | 1.33 fold enrichment (6-mer frequency, TF over GST control) | 1.29 fold enrichment (6-mer frequency, TF over GST control) | 1.19 fold enrichment (6-mer frequency, TF over GST control) | 1.32 fold enrichment (6-mer frequency, TF over GST control) | 1.25 fold enrichment (6-mer frequency, TF over GST control) | 1.14 fold enrichment (6-mer frequency, TF over GST control)
AACGTC | 1.07 fold enrichment (6-mer frequency, TF over GST control) | 1.09 fold enrichment (6-mer frequency, TF over GST control) | 1.1 fold enrichment (6-mer frequency, TF over GST control) | 1.07 fold enrichment (6-mer frequency, TF over GST control) | 1.05 fold enrichment (6-mer frequency, TF over GST control) | 1.12 fold enrichment (6-mer frequency, TF over GST control) | 1.02 fold enrichment (6-mer frequency, TF over GST control) | 1.13 fold enrichment (6-mer frequency, TF over GST control) | 1.24 fold enrichment (6-mer frequency, TF over GST control)
ACAACT | 1.36 fold enrichment (6-mer frequency, TF over GST control) | 1.4 fold enrichment (6-mer frequency, TF over GST control) | 1.4 fold enrichment (6-mer frequency, TF over GST control) | 1.41 fold enrichment (6-mer frequency, TF over GST control) | 1.46 fold enrichment (6-mer frequency, TF over GST control) | 1.2 fold enrichment (6-mer frequency, TF over GST control) | 1.41 fold enrichment (6-mer frequency, TF over GST control) | 1.35 fold enrichment (6-mer frequency, TF over GST control) | 1.5 fold enrichment (6-mer frequency, TF over GST control)
